Rows were chosen to be rich in hits. Some 7.9% of all compounds tested hit in one or more screens of this group.
HCV inh = inhibitors of hepatitis C virus infection | 340,000 tested, 3.4% active | Huh7.5.1 HCVcc-Cre infection, luciferase reporter, 44 h | AID 651820 | Potency, µM (highest dose often 41.8 µM), without a hit: top-dose activity change, negative = inhibition, usual class: inhibitors; active = well fitted inhibition curve with a large enough effect; inconclusive = small, poorly fitted or top-dose-only effect, or another doubt; inactive = no such curve, though single readings can be large or run the other way; also: potency is read from the fitted curve at half-maximal effect
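A cell-based infection assay in which seeded cells (1,000 per well) receive test compound after 4 h, are inoculated with HCVcc-Cre at approximately 0.5 moi, and are incubated 44 h before luminescence detection.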
FMDV antiviral = foot and mouth disease virus antiviral activity; Potency, µM (highest dose often 57.9 µM), without a hit: at the top dose activity change, negative = inhibition, most hits filed as inhibitors; FMDV antiviral cell-based qHTS; 410,000 tested, 1.2% active; calls by dose curve; tested in HEK293T cells; also: read-out not given here; potency is read from the fitted curve at half-maximal effect; nearly all actives have a fitted effect of over 45% in size
HCMV inh = human cytomegalovirus inhibition | AID 1259415 | 410,000 tested, 4.5% active | activity change, negative = inhibition, % at 57.5 µM | HFF cells, HCMV-luciferase reporter, 72 h; active compounds read low; in the data active = activity change below about -60%; inconclusive = no clear call, values can overlap the other calls; inactive = above about -39%
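Steps: HFFs plated, 16 h 37C; compounds added; HCMV-luciferase added to MOI 1 PFU/cell; 72 h 37C; OneGlo reagent, 5 min room temperature; luminescence read, normalized to controls.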
MARV entry inh = blocks Marburg virus binding to or entry into cells; Marburg virus pseudotyped entry inhibition, cell reporter; Potency, µM (highest dose often 37.8 µM), inactives show at the top dose activity change, negative = inhibition, hits mostly inhibitors; 300,000 tested, 1.8% active; AID 540276; calls by dose curve; tested in HEK293 cells; also: potency is read from the fitted curve at half-maximal effect
Lassa entry inh = inhibitors of Lassa virus binding or cell entry; Lassa virus pseudotype entry inhibition, cell reporter; Potency, µM (top dose mostly 37.9 µM), for inactives: at the top dose activity change, negative = inhibition, usual class: inhibitors; 300,000 tested, 1.2% active; calls by dose curve; tested in HEK293 cells; also: potency is read from the fitted curve at half-maximal effect; nearly all actives have a fitted effect of over 50% in size
Starred values were filed as active, the others as inactive; ? = inconclusive; / = not tested or not shown; ! = not active in a repeat; [ ] = dose if it differs, or a comment. % is scaled to controls: 0 for no effect and ±100 for the full control effect.

SMILES	HCV inh	FMDV antiviral	HCMV inh	MARV entry inh	Lassa entry inh
Fc1ccc(Cn2cccc2C2=NC(c3ccccc3)CO2)cc1 (stereo not given)	9.1%	18.4%	-30.3	26.4%	13.2%
Cc1nc(C)c(C(=O)N/N=C/c2c[nH]c3ccccc23)s1	1.4%	-2.1%	/	?	-14.6%
COc1ccc(-c2noc(-c3ccccc3C(=O)Nc3cccnc3)n2)cc1OC	8.91µM*	/	-5.2	-5.2%	-7.5%
COc1ccc2c(CC(=O)NCCN3C(=O)S/C(=C\c4cccnc4)C3=O)coc2c1	-9.4%	0.0%	16.9	10.3%	?
CC(=O)Nc1ccc2nc(SCCOc3ccc(C)cc3)sc2c1	/	-13.3%	?	?	-1.0%[46.1 µM]
COc1ccc(/C=N/NC(=O)c2nc(Cl)c(Cl)c(N)c2Cl)cc1COc1ccc(F)cc1F	11.2µM*	-22.7%	44.3	5.7%	?
Cc1ccc(NC(=O)c2ccc3c(c2)NC(=O)c2ccccc2S3)cc1	/	?	-71.3*	?	/
COc1ccc(CNC(=O)c2sc(=O)n(Cc3ccc(C)cc3)c2C)cc1OC	/	25.1µM*	-7.1	/	/
Cc1cc(N)c2cc(NC(=O)Nc3ccc4nc(C)cc(N)c4c3)ccc2n1	/	/	-99.3*	/	/
Cc1ccc(C)c(N2CCN(C(=O)Cc3cn(C)c4ccccc34)CC2)c1	?	?	17.0	18.3µM*	20.6µM*
COc1ccccc1C1CN(CC(=O)NCC2OCCc3ccccc32)Cc2ccccc2O1 (stereo not given)	/	-5.9%	/	/	/
O=C(O)c1cccc(COc2ccc3c(c2)CCC3)c1	18.4%	2.82µM*	0.0	?	0.366µM*
COc1ccc(C(CCNCc2ccccc2)c2ccc(F)cc2)cc1 (stereo not given)	6.31µM*	27.5%	-29.4	?	?
Cn1cccc1/C=C1\CC(C(C)(C)C)C/C(=C\c2cccn2C)C1=O (stereo not given)	2.51µM*	-19.6%	-24.6	?	-19.7%
CN(C)S(=O)(=O)c1ccc(NC(=O)CN2CCN(c3ccccn3)CC2)cc1	?	10.2%	3.1	?	?
CC(C)Sc1cc(N2CCOCC2)nc(-c2ccccc2)n1	12.6µM*	?	?	-24.4%	2.3%
Cc1ccc(CNc2cc(-c3nn4c(C)nnc4s3)ccc2C)s1	?	-20.7%	89.1	?	-28.6%
COc1ccc(NC(=O)COC(=O)C2CC(=O)N(CCc3ccc(OC)c(OC)c3)C2)cc1Cl (stereo not given)	-0.4%	0.2%	18.5	/	/
Cn1c(=O)n(C/C=C/c2ccccc2)c(=O)c2c1nc1n2CCCN1c1ccc(F)cc1	11.2µM*	?	-30.1	?	?
COC(=O)/C=C/[C@@H]1CCCN1c1ccc(OC)cc1	/	/	4.8	/	/
COc1ccc(C2c3c(n(C)c4ccccc34)C(=O)N2CC(=O)Nc2ccc(C)cc2Cl)cc1 (stereo not given)	/	-17.9%	0.0	/	?
CC(=O)Nc1ccc(Oc2ccc([N+](=O)[O-])cc2Cl)cc1	-3.1%	?	-16.1	?	-5.2%
COc1ccc(C(=O)O)c(O)c1OC	/	5.5%	/	/	/
Nc1nc(-c2ccc(Oc3ccccc3)cc2)cs1	10µM*	22.3%	25.4	/	/
COC(=O)Cn1c(CN(C)Cc2ccccc2)nc2c1c(=O)n(C)c(=O)n2C	-12.6%	?	-17.0	/	/
SMILES	HCV inh	FMDV antiviral	HCMV inh	MARV entry inh	Lassa entry inh
CC(=O)N1CCN(c2ccc(N)cc2)CC1	/	-12.2%	-73.7*	/	/
CC(=O)N1CC2=C(CCCC2)C(C)CC12CCCCC2 (stereo not given)	/	/	/	-17.6%	/
COc1cccc(-c2nn3c(=O)cc(CN4CCN(C(=O)COc5ccccc5C)CC4)nc3s2)c1	/	3.55µM*	12.9	/	18.0%[46.1 µM]
CSc1ncnc2c1ncn2CCCNc1ccc(C)c(C)c1	/	0.0%	-32.2	/	/
COc1cc(C(=O)N/N=C(\C)c2ccccn2)cc(OC)c1OC	-24.7%	-13.2%	-88.0*	?	?
Cc1ccc(C(=O)Nc2ccccc2)cc1S(=O)(=O)Nc1ccc(Br)cc1	/	28.3%	-23.0	/	?
CCN(CC)c1ccc(/C=N/NC(=O)c2ccco2)c(O)c1	?	61.6%	-103.5*	/	/
Cc1ccc(Sc2cc(C(=O)NCCN(C)C)c3ccccc3n2)cc1	-23.9%	10.4%	-37.7	/	/
CCOc1cc(/C=N\NC(=O)c2ccc(NC(=O)C(C)(C)C)cc2)ccc1OC(=O)c1cccc(C)c1	3.16µM*	8.91µM*	-11.1	2.59µM*	6.51µM*
CCc1ccc(NC(=O)C(=O)NCCc2sc3nc(-c4ccc(OC)cc4)nn3c2C)cc1	/	-8.8%	-64.3*	/	-17.1%[46.1 µM]
C#CCCCON=C1C[C@@H](O)[C@H](O)[C@H]2[C@@H]3C(=O)N(c4ccc(F)cc4F)C(=O)[C@@H]3CC[C@H]12	/	/	/	-6.1%[14.2 µM]	/
OC(CCN1CCCCC1)(c1ccccc1)C1CCCCC1 (stereo not given)	/	-15.7%	-35.5	5.01µM*	/
COc1ccccc1CN1CCCC(n2cc(C(=O)N3CCCC3)nn2)C1 (stereo not given)	/	-18.3%	/	/	/
O=C(CNc1cccc2ccccc12)N/N=C/c1cccc(Oc2ccccc2)c1	-4.8%	-2.5%	-60.7*	-32.1%	-15.4%
OC[C@H]1O[C@H](C#Cc2ccccc2)C=C[C@@H]1O	/	/	/	19.6%[14.2 µM]	?
CC(C)OC(=O)OCOP(=O)(CO[C@H](C)Cn1cnc2c(N)ncnc21)OCOC(=O)OC(C)C	/	/	-17.3	/	/
Cc1ccc(Nc2cc(C)nn2-c2nc(C)cc(C)n2)cc1	?	0.0%	?	?	?
CCn1nc(C)c(CN2CCc3c([nH]c4ccccc34)C2c2ccc(F)c(OC)c2)c1C (stereo not given)	?	-8.6%	-76.0*	?	23.1%[46.1 µM]
Cc1cc[n+](-c2[nH]c(=O)sc2/C=N/NC([S-])=Nc2ccccc2)cc1	?	-10.6%	-61.2*	?	4.5%
CCc1nc(N2CCN(S(=O)(=O)c3ccc(Br)cc3)CC2)c2c(C)c(C)sc2n1	12.6µM*	/	-4.1	5.9%	-39.8%
CCN(CC)c1ccc(/C=N/N=C(c2ccccc2)c2ccccc2)c(O)c1	?	-17.8%	2.7	?	10.3µM*
COc1ccc2nc(N/C(N)=N/C(=S)Nc3ccccc3)nc(C)c2c1	11.2µM*	-20.3%	-30.6	?	-2.2%
Cc1cccn2c(Nc3ccccc3)c(-c3cccs3)nc12	/	-7.2%	-60.9*	-11.2%[46.1 µM]	21.2%[46.1 µM]
O=C(OCC(=O)N1CCC(Cc2ccccc2)CC1)c1ccccc1O	3.9%	21.8%	48.2	22.1%[46.1 µM]	-0.4%[46.1 µM]
CCOC(=O)c1ccc(-c2c(-c3ccccc3OC)sc3cc4c(cc23)OCO4)cc1F	3.2%	0.0%	26.2	0.0%	/
CC1(C)CC(NC(=O)C2CCC(=O)N(C3CC3)C2)CC(C)(C)C1 (stereo not given)	22.2%	-4.0%	22.6	-13.0%[46.1 µM]	-1.0%[46.1 µM]

From PubChem BioAssay
